Results as given in ChEMBL document CHEMBL3988442, “University of Dundee, Small-Polar-MMV Screening Library” (2021).
The whole screen tested about 48,000 compounds, of which about 13,000 (27%) showed an effect of 50% or more. Some of the results follow.

Tested on: Wolbachia pipientis
Assay: Anti-Wolbachia Cell-Based Screen
Assay type: functional
Set-up: scale not given: in the data most compounds retested in dose-response had high values
Details: 5 µM

SMILES | Percent Effect [%]
Cl.Cn1cc(CNC2CCC(O)CC2)c(-c2cc3ccccc3o2)n1 (stereo unspecified) | 4.474
Cc1ccc(NC(=O)N(CCO)CCO)c(OCc2ccccc2)c1 | -35.37
CCN1CCc2c(sc3c2C(=O)NC(/C=C\c2ccccc2)N3)C1 (stereo unspecified) | 141.7
CCn1ncc(CNC(=O)c2cn(CCC3CCCCN3)nn2)c1C (stereo unspecified) | 3.216
Cc1ccc(NC(=O)N2CCOC(C(N)=O)C2)cc1C(F)(F)F (stereo unspecified) | 103.5
Cc1nn2c(N3CCCC(C(N)=O)C3)cc(-c3ccccc3)nc2c1C (stereo unspecified) | -84.47
Cn1ccc(C(=O)N2CCCC(c3cc(O)n(C)n3)C2)n1 (stereo unspecified) | 89.67
CCc1nnc2n1CCN(Cc1noc(-c3cccc(C)c3)n1)C2 | -12.68
CCC(C)c1ccc(NC(=O)C2CCN(C(=O)COC)CC2)cc1 (stereo unspecified) | -13.47
O=C(NCCn1ccnc1)N1CCCN(Cc2cccs2)CC1 | 115.6
O=C(CCn1cncn1)NCC(c1ccco1)N1CCCCC1 (stereo unspecified) | 106.2
Cc1ccc(-n2cnc(Cl)c2CO)cc1 | 81.89
CCN1CCN(C(=O)c2ccn(C)c(=O)c2)CC1 | 15.1
NC(=O)NCC1CCCCN1C(=O)c1cc(F)cc(F)c1 (stereo unspecified) | 94.01
CN1CC(C(=O)N(C)Cc2cc(-c3cccnc3)no2)NC1=O (stereo unspecified) | -3.484
CCn1cnnc1C1CCN(C(=O)c2ccc(C(=O)OC)s2)CC1 | -1.592
O=C(c1cnc(Nc2ccccc2)nc1)N1CCS(=O)(=O)CC1 | 6.856
O=C(CC1OCCc2ccsc21)NCC1CC1 (stereo unspecified) | -1.416
Cc1noc(COCC(=O)Nc2ccc(Br)c(C)n2)n1 | 11.2
Cc1nc(C(=O)N2CCN(C(=O)N(C)C)[C@@H]3CS(=O)(=O)C[C@@H]32)cs1 | -0.3934
CC(NC(=O)NCCCO)c1ccc2c(c1)OCCO2 (stereo unspecified) | 6.207
O=C(c1cscn1)N(CCCO)S(=O)(=O)c1cccs1 | 7.908
COCc1nc(N(C)C)ncc1C(=O)NC(C)C | 11.32
COC(=O)N1CC[C@@]2(C1)[C@H](OC)CN(c1ccccc1)S2(=O)=O | 101.1
COc1ccc(OC)c([C@@H]2N[C@H](c3nccs3)Cc3ccsc32)c1 | 139.9
CCSc1ncc(CN2CCN(c3nc(C)ncc3C)CC2)cn1 | 0.05242

SMILES | Percent Effect [%]
CCN(Cc1cnn(CC)c1)C(=O)Cn1c(=O)ccc2ccccc21 | 8.668
CS(=O)(=O)c1cccc2c1CCCN2C(=O)Cc1cccc(F)c1 | 14.6
Cl.Cl.O=C(NCc1cncc2c1CCN(CC1CCOC1)C2)c1ccco1 (stereo unspecified) | 105
Cc1c(C)n(CC(O)CN2CCCCCC2)c2c(Cl)cccc12 (stereo unspecified) | 9.081
CN(CC(=O)N1CCCC1c1ccccn1)Cc1ccccc1 (stereo unspecified) | -5.131
O=C(C1CC1)N1C[C@H]2CCCN(S(=O)(=O)c3cccc(F)c3)[C@H]2C1 | 149
COc1ccc(OCCCN2CCOC(Cn3cccn3)C2)cc1 (stereo unspecified) | 1.876
Cc1nc(CN2CCN(c3ccc(Cl)cn3)CC2)no1 | 102.8
Cc1cc(=O)n(C)cc1NC(=O)CC1CCC1 | -11.35
CC(C)c1nnc2n1CCN(CCC(=O)Nc1sccc1C#N)C2 | 103.7
Cn1cc(NC(=O)Nc2ccccn2)cc(Cl)c1=O | 10.33
Cc1c(C(N)=O)sc2nc(C(F)(F)F)ccc12 | -3.926
Oc1ccccc1CN1C[C@H](O)C[C@H]1c1nc(Cc2ccccc2)no1 | 2.62
CCN1CCc2[nH]cnc2C12CCN(c1ncc(C(=O)O)cc1Cl)CC2 | 3.404
COCC(=O)N1C[C@H]2CN(Cc3csc(C)n3)C(=O)[C@H]2C1.O=C(O)C(F)(F)F | -18.32
COc1cccc(-c2ncc(CN3C[C@@H]4CC[C@H](C3)N(C)C4=O)s2)c1 | 4.635
CCNc1ncc(C(=O)N2CCOC(CCCC(C)C)C2)cn1 (stereo unspecified) | 18.06
COCC1CN(Cc2ccc(C)o2)Cc2ncn(CC3CC3)c21 (stereo unspecified) | 4.542
CC1(C)[C@H](Cc2cc(CN3CCCCC3)on2)C[C@@H]1NS(C)(=O)=O | -2.638
Cc1cnn(CC2CN(Cc3nc(N)c4ccccc4n3)CCO2)c1 (stereo unspecified) | 9.564
CC(C)(CO)Nc1cc(-c2ccccc2)ncn1 | 83.59
CC(NC(=O)N1CCC[C@H]1CO)c1noc(-c2ccccc2)n1 (stereo partly specified) | 5.475
CCOCC(=O)N1CCc2c(CN(C)C)nn(C(C)C)c2C1.O=C(O)C(F)(F)F | -22.21
CC(C)CC(=O)N1CC(=O)c2sc(Nc3ccc(C#N)cc3)nc2C1 | 99.17
CCOc1cc(N2CCN(C(=O)c3ccc(OC)cc3)CC2)nc(C)n1 | 6.189
Cc1nc(S(=O)(=O)CCn2cccn2)n(C2CCCCC2)c1C | -17.58

SMILES | Percent Effect [%]
Cc1ccc(CN2C[C@H](OCCN(C)C)[C@H]3COC[C@H]32)o1.O=C(O)C(F)(F)F.O=C(O)C(F)(F)F | 118.1
CC(=O)NCCCSCCOc1cccc(C#N)c1 | -7.407
Cc1cccc(CCC(=O)Nc2cccnc2N2CCC(O)CC2)c1 | -21.77
Fc1cc(CNCc2ccc3c(c2)CCO3)ccc1N1CCOCC1 | 14.1
CN(CCc1ccccn1)[C@@H]1CCN(c2cc(C(N)=O)ccn2)C[C@H]1O | -0.6803
CCN(CC)S(=O)(=O)N1CCCC(c2ccc(C(=O)O)cc2)C1 (stereo unspecified) | -2.613
O=C(Cn1cnnn1)NCC1(O)CCCc2ccccc21 (stereo unspecified) | -5.769
COCCN1CCO[C@@H]2CN(C(=O)c3ccc4[nH]ccc4c3)CC[C@@H]2C1 | -49.46
Cc1nc2ccccc2n1Cc1cc(C(=O)N(C)C2CCOC2)n[nH]1 (stereo unspecified) | 98.82
Cc1cc(C)c2nc(CN3CCOCC(O)C3)cc(O)c2c1 (stereo unspecified) | -68.16
CCCn1nnnc1CN(c1ccc(C)cc1)C(C)C | 3.327
Cc1ccccc1-c1cncc(C2CCN(S(=O)(=O)N(C)C)CC2)n1 | 110.9
CC1CCN(c2ccc(CNC(=O)NCCn3ccnc3)cn2)CC1 | 0.6283
CC1=C[C@@H](CN2CCN(C)CC2)[C@H](C(C)C)C[C@H]1Cc1nnc(C)o1 | -4.667
O=C(NCc1cnn2cccnc12)c1cccc(CC2CCNCC2)c1 | 4.069
COCCn1ccnc1C1CCCN(c2ncnc3c(C)csc23)C1 (stereo unspecified) | -8.002
O=C(c1ccno1)N1CC2(CCC(C(=O)N3CCCC3)O2)C1 (stereo unspecified) | 1.973
O=C(O)C(c1ccc2c(c1)OCCO2)N1CCC(N2CCSCC2)CC1 (stereo unspecified) | 114.8
CN(CC(=O)N1CCc2[nH]c3ccc(F)cc3c2C1)CC1OCCO1 | 90.48
CC(=O)NCCNC(=O)CN1CCN(Cc2nccn2C)C(C)C1 (stereo unspecified) | 1.772
CCCN(Cc1cccnc1)C1CC(C)(C)NC(C)(C)C1.O=C(O)CC(O)(CC(=O)O)C(=O)O | 90.76
CS(=O)(=O)CCCSCc1ccc(Br)c(F)c1 | -6.245
Fc1cc(CNc2nncs2)ccc1Cl | -25.14
CC(C)(N)CN1CCC(c2nnc(CN3CCCC3)n2C2CC2)CC1 | -7.57
CCC1=N[C@@]2(CC[C@@H]3CN(CC(C)C)C[C@@H]32)C(=O)N1.O=C(O)C(F)(F)F | -10.58
CCCNC(=O)C(C)Oc1ccccc1 (stereo unspecified) | 7.787

SMILES | Percent Effect [%]
CCN(CC)C1COc2c(cc(Br)c(C)c2C)C1=O (stereo unspecified) | 131.7
COc1cccc(N2CCN(C(=O)[C@H](O)C3CCCCC3)CC2=O)c1 | -19.32
Cn1cc(CNc2ccc(F)c(N3CCCS3(=O)=O)c2)cn1 | -4.512
COc1cccc(CNC(=O)N2CCCC(Cn3cc(CN)nn3)C2)c1 (stereo unspecified) | -31.64
CN1C[C@H](O)[C@]2(CCN(C(=O)COc3ccccc3)C2)S1(=O)=O | 115.7
Cc1nccn1C1(C(=O)O)CCN(Cc2ccc3occc3c2)CC1 | -3.386
CCOC(=O)N1CCN(C(=O)c2sc(-c3ccccc3)nc2C)CC1 | -9.068
Cc1cncc(C(=O)N2CCCCC2c2nc[nH]n2)c1 (stereo unspecified) | 2.614
O=C(O)C(F)(F)F.O=C(O)C(F)(F)F.c1ccc(CN2CCOCC3(CCN(C4CCOCC4)C3)C2)cc1 (stereo unspecified) | -14.02
CCn1cnnc1C1CCN(C(=O)COc2ccccc2)CC1 | 2.9
CC1=Nc2c(c(=O)[nH]n2C2CCCC2)C(c2cccc(O)c2)S1 (stereo unspecified) | 4.051
COc1ccc(C(C)NC(=O)Nc2nccs2)cc1OC (stereo unspecified) | -9.507
COc1ccc(S(=O)(=O)NCC(O)c2sccc2C)cc1C (stereo unspecified) | 4.303
Cc1oncc1C(=O)N[C@@H]1CN(Cc2ccco2)C[C@@H]2CCCO[C@@H]21.O=C(O)C(F)(F)F | 107.8
CCN1CCC(N[C@@H]2CC[C@@H]2NC(=O)Cc2csc(C)n2)CC1 | 2.853
CN(C)C(=O)C1(Oc2ccc(Cl)cc2)CCNCC1 | -10.8
Cn1c(NC(=O)CNC(=O)C2CCCC2)nc2cc(Cl)ccc21 | 10.58
O=c1[nH]c(NCc2cccc(OC(F)F)c2)nc2c1CCNC2 | -5.963
CC(C)N(C)Cc1cnc2n1CCN(Cc1ccc(F)cc1)C2.O=C(O)C(F)(F)F.O=C(O)C(F)(F)F | 108.1
CN(C)c1ncc(CNS(=O)(=O)c2cccc3ccccc23)n1C | 5.382
CC(Cn1cccn1)NC(=O)NCCN1CCc2ccccc2C1 (stereo unspecified) | 1.571
Cc1nc(C)n(CC2CCCCN2c2ncnc3ccsc23)n1 (stereo unspecified) | 109.8
COc1cccc2c1CCCCN2C(=O)c1oc(C)nc1C | -10.05
